The text below walks through data of PubChem BioAssay (NCATS).

Records with an inconclusive call do not appear. A number with no mark means an inactive call. Calls come from the whole dose curve; as a rule, active = well fitted curve in the direction sought with a large enough effect in the signal ratio, with a control signal flat (not every such curve was filed as active); inconclusive = small, poorly fitted or top-dose-only effect, or effect the other way, or a change in a side signal; inactive = no such curve, though single readings can be large or run the other way; the % refers to the signal ratio.

Tyrosine-protein phosphatase non-receptor type substrate 1 (Homo sapiens) + Leukocyte surface antigen CD47 (Homo sapiens), sequence (P78324 whole entry, looked up): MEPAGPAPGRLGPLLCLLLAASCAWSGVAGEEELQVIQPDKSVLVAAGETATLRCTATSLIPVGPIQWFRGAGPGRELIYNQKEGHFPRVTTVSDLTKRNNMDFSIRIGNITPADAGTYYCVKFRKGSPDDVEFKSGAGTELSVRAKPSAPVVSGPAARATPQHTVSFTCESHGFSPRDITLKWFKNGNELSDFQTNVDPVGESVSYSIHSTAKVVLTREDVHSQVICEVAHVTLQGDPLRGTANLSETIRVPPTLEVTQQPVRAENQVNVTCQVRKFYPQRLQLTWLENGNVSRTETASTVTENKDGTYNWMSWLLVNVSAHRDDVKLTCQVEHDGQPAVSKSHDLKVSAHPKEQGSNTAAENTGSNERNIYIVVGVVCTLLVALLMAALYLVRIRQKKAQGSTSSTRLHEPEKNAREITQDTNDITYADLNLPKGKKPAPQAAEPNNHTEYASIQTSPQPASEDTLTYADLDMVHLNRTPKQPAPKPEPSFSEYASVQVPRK
Tyrosine-protein phosphatase non-receptor type substrate 1 (Homo sapiens) + Leukocyte surface antigen CD47 (Homo sapiens), sequence (Q08722 whole entry, looked up): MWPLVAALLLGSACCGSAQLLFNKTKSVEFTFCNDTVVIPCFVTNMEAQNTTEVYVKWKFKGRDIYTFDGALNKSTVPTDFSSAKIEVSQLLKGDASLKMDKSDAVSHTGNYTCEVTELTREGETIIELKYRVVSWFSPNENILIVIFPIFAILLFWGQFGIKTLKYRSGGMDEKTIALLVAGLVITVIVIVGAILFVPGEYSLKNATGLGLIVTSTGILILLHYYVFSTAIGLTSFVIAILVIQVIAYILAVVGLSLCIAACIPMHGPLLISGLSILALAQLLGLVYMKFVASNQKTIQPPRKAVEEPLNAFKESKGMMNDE

The assay addresses Tyrosine-protein phosphatase non-receptor type substrate 1 (Homo sapiens) + Leukocyte surface antigen CD47 (Homo sapiens) (UniProt P78324+Q08722). Kind of assay: CD47-SIRPalpha protein protein interaction - LANCE assay qHTS validation (AID 1347057). Note: 0% is about no effect. As to conditions: Recombinant CD47-His / biotin-SIRPalpha, TR-FRET ratio; series mostly up to 38.3 µM; activity change, negative = inhibition: at the top concentration. The text has this:
SIRPalpha is a myeloid cell expressed immunomodulatory receptor that binds the tumor expressed immune checkpoint CD47. Therapeutic disruption of this interaction leads to immune-mediated tumor rejection. This assay was used to quantitate CD47-SIRPalpha binding biochemically and evaluate chemical libraries for novel CD47-SIRPalpha inhibitors. To recapitulate the biological interaction of CD47 and SIRPalpha, we designed expression constructs to produce their recombinant, soluble, extracellular interaction domains. CD47 was produced with an N-terminal 6His tag. SIRPalpha was produced with an N-terminal Avi-Tag for site-specific biotin incorporation. The CD47-SIRPalpha interaction was measured by TR-FRET using affinity tag linked reagents (anti-6His-Eu donor and streptavidin-APC acceptor). SIRPalpha without biotin incorporation was used as a positive control inhibitor.
PROTOCOL TABLE (as described by Miller, T. et al. 2019)
SEQUENCE No. (e.g., 1, 2, 3, etc.); […] (e.g., Cells, Incubation, Reagent, etc.); VALUE and DESCRIPTION.
1a. Reagent. 3 uL CD47-His (12.5 nM) and Anti-His Eu Donor reagent (3 nM) added to respective wells in Assay buffer; white/solid bottom high base, med bind 1536-well plates (Greiner 789075)
1b. Reagent. 2 uL Assay buffer negative control for background fluorescence
2. Reagent. 23 nL library compounds (7-pt, 1:4 intraplate titration series) or DMSO control transferred by Pin Tool
3. Centrifuge. Centrifuge plate for 30 s at 1000 RPM
4. Incubation.#Incubate reagents at room temperature for 30 min, protected from light
5. Reagent. 2 uL SIRPalpha-biotin (100 nM) in Assay buffer
6. Incubation.#Incubate reagents at room temperature for 30 min, protected from light
7. Reagent. 1 uL SAV-APC (26 nM) acceptor reagent added to respective wells
8. Centrifuge. Centrifuge plate for 30 s at 1000 RPM
9. Incubation. Incubate reagents at room temperature for 30 min, protected from light
10. Detector. Measure Top TR-FRET on EnVision (Eu/APC filter set); calculate ratio Ch1/Ch2
1. Assay buffer composition.#Phosphate buffered saline (PBS; 10 mM Phosphate, 137 mM NaCl, and 2.7 mM KCl; pH 7.4), 0.05% IGEPAL CA-630
2. 23nL of […] library compounds (7 plates) or DMSO vehicle control transferred to 9 Greiner white/solid bottom high base, TC plates in 7 interplate 1:5 titrations (see Yasgar, A. et al. 2008) with Pintool. Two of the 9 plates are DMSO-only in compound field at beginning and end of compound library-treated plates.
10. Detector settings#Mirror = LANCE/DELFIA Dual Enh; Ex. Filter = UV2[TRF] 320; Em. Filter = APC 665; 2nd Em. Filter = Europium 615; Measurement h = 6.5; Ex. light (%) = 100; Delay = 60 us; Window t = 100 us; No. Seq. windows = 1; Time between flashes = 2000us; No. of flashes = 100; No. of flashes for 2nd detector = 100; Calculation: "Ratio Ch1/Ch2"
(TR-FRET usually uses a lanthanide donor and a delayed reading to cut background.)
Turning to `NC(=O)c1ccc2[nH]ccc2c1`, the “activity change, negative = inhibition” value was -0.044%. As for `N[C@@H](Cc1ccc(O)c(O)c1)C(=O)O`, the figure is -0.22%; as for `NC(=O)c1cccc(N)c1`, 2.35%; as for `CC(C)NCC(O)c1ccc(NS(C)(=O)=O)cc1` (configuration not stated), 1.69%. On to `CCN1CCCC1CNC(=O)c1cc(S(N)(=O)=O)ccc1OC` (configuration not stated), for which the “activity change, negative = inhibition” value is 0.396%. As for `CC(=O)[C@H]1CC[C@H]2[C@@H]3CCC4=CC(=O)CC[C@]4(C)[C@H]3CC[C@]12C`, the “activity change, negative = inhibition” value was 0.791%. For `Nc1nc(N)c2nc(CNc3ccc(C(=O)NC(CCC(=O)O)C(=O)O)cc3)cnc2n1` (configuration not stated), the “activity change, negative = inhibition” value is 1.85%.

For `O=C(O)C1CCCN(CCC=C(c2ccccc2)c2ccccc2)C1` (configuration not stated), the “activity change, negative = inhibition” value was 0.613%.

Consider `CC1=C(C(=O)O)N2C(=O)[C@@H](NC(=O)C(N)c3ccccc3)[C@H]2SC1` (some centres not stated), for which the “activity change, negative = inhibition” value was 4.03%. As for `OCc1ccc(-c2nn(Cc3ccccc3)c3ccccc23)o1`, the figure is 4.42%; as for `CNS(=O)(=O)CCc1ccc2[nH]cc(C3CCN(C)CC3)c2c1`, 1.14%.

For `CCN(CC)CCn1c(=O)c(Cc2ccc(OC)cc2)nc2ccccc21`, the “activity change, negative = inhibition” value is -0.0669%. `CC1CC2C3CCC4=CC(=O)C=C[C@]4(C)[C@@]3(F)[C@@H](O)C[C@]2(C)[C@@]1(O)C(=O)CO` (some centres not stated): the “activity change, negative = inhibition” value was 1.58%. As for `COc1cc2ncnc(Nc3cccc(Cl)c3)c2cc1OC`, the figure is -0.977%; as for `COc1cc2nc(N3CCCN(C)CC3)nc(NC3CCN(Cc4ccccc4)CC3)c2cc1OC`, -5.15%. As for `Cc1ccc(S(=O)(=O)N[C@@H](Cc2ccccc2)C(=O)CCl)cc1`, the figure is 0.931%; as for `CCCCS(=N)(=O)CCC(N)C(=O)O` (configuration not stated), 3.21%.
